# According to PubChem BioAssay AID1850 (Southern Research Specialized Biocontainment Screening …, 2009):
# Where “and” joins values, the source holds several entries; their conditions need not be identical. Equal values may be shown once. Out of some 310,000 compounds screened, about 1,000 (0.32%) were called active. The rule behind the calls is not given here. The list is a sample of the results. Results with a measured potency or affinity are listed apart.
# Assay: PhoP regulon inhibitors, Salmonella typhi PhoP promoter GFP reporter, confirmatory (AID 1850);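 note: 0% = induced wells with vehicle and 100% = uninduced wells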
# Conditions: fluorescence, 4 h, at 50 µM, hits give high values
row,Structure (SMILES),inhibition
1,C=CCc1cc(Cl)ccc1OCCN1CC(C)OC(C)C1 (centres undefined),-16% (inactive)
2,Cn1c(-c2cccc([N+](=O)[O-])c2)cnc1NCc1ccc(C#N)cc1,-3.32% (inactive)
3,CC1(C)Cc2c(sc3c2c(N)nc(=S)n3Cc2ccccc2)CO1,-10.9% (inactive)
4,O=C(NCCC1=CCCCC1)c1cc(S(=O)(=O)N2CCOCC2)ccc1Cl,-3.59% (inactive)
5,Cc1ccc(S(=O)(=O)Nc2cc(C(=O)N3CCC4(CC3)OCCO4)ccc2N2CCCCC2)cc1,3.06% (inactive)
6,Cc1nc(SCC(=O)Nc2cc(Cl)ccc2[N+](=O)[O-])nc(C)c1C,1.39% (inactive)
7,O=C(CSc1nc2ccccc2[nH]1)N1CCN(C(=O)c2ccco2)CC1,-8.53% (inactive)
8,COc1ccc(CSC(=N)N)cc1[N+](=O)[O-],-11.2% (inactive)
9,CCCOc1ccc(CSC2=NCCN2)cc1[N+](=O)[O-],23.3% (inactive)
10,CCCCOc1ccc(CSCCN)cc1Cl,12% (inactive)
11,CCOc1ccc(CSC(=N)N)cc1Cl,20.5% (inactive)
12,CCOc1ccc(CSC(=N)N)cc1[N+](=O)[O-],-0.03% (inactive)
13,CCCOc1ccc(CCCN=C(N)N)cc1Cl,22.8% (inactive)
14,CCCCOc1ccc(CSC2=NCCN2)cc1[N+](=O)[O-],7.52% (inactive)
15,CCOc1ccc(CN=C(N)N=C(N)N)cc1Cl,20% (inactive)
16,Cc1cc(C(=O)Cn2nc(C(=O)O)c3ccccc3c2=O)c(C)n1-c1ccc(OC(F)F)cc1,-17.2% (inactive)
17,CCOC(=O)c1ccc(NC(=O)N2CCOCC2)cc1,9.07% (inactive)
18,O=C(CCN1C(=O)C2CC=C(Cl)CC2C1=O)N1CCCCC1 (centres undefined),4.62% (inactive)
19,O=C1c2ccccc2-c2nc3ccccc3n21,-6.73% (inactive) and -7.55% (inactive)
20,CCCOc1ccc(Br)cc1CSC(=N)N,20.4% (inactive)
21,CCOc1ccc(Br)cc1CSC(=N)N,-6.33% (inactive)
22,O=C(CN1C(=O)NC2(CCCC2)C1=O)Nc1ccc(S(=O)(=O)N2CCOCC2)cc1,-0.54% (inactive)
23,OCCNc1nc(Nc2ccc(O)cc2)nc2ccccc12,1.07% (inactive)
24,Cc1ccc(Nc2nc(N)c([N+](=O)[O-])c(NCCO)n2)cc1C,13.6% (inactive)
25,OCCNc1nc(NCc2ccccc2)c2ccccc2n1,-4.21% (inactive)

row,Structure (SMILES),inhibition
1,OCCNc1nc(Nc2ccccc2Cl)nc(N2CCCC2)n1,-6.06% (inactive)
2,OCCNc1nc(-c2ccccc2)nc2ccccc12,16% (inactive)
3,Cc1cc(NCCO)c2ccccc2n1,-12.1% (inactive)
4,OCCNc1nc(Nc2ccccc2)nc(Nc2ccccc2)n1,-3.62% (inactive)
5,O=C(NCCO)c1nc(NCCO)c2ccccc2n1,-2.84% (inactive)
6,O=C(CSc1ccc2c(c1)OCCO2)NCc1ccccc1,6.58% (inactive)
7,CC(Sc1nnc(Nc2ccccc2)s1)C(=O)NC1CCCc2ccccc21 (centres undefined),9.25% (inactive)
8,O=C(COc1ccc(Br)cc1)N(CCO)CCO,-3.36% (inactive)
9,O=P(O)(Oc1ccccc1)OC(c1ccccc1)C(F)(F)C(F)(F)F (centres undefined),5.37% (inactive)
10,O=C(NCCNS(=O)(=O)c1ccc(Cl)cc1)c1cc(OCC(F)(F)F)ccc1OCC(F)(F)F,0.75% (inactive)
11,c1coc(-c2cc(C3CCNCC3)[nH]n2)c1,10.6% (inactive)
12,CC(Oc1ccccc1)C(=O)N=C1SC2CS(=O)(=O)CC2N1Cc1ccc(F)cc1 (centres undefined),2.75% (inactive)
13,COc1cc(C(=O)OCC(=O)NCc2ccc(F)cc2)cc(NC(=O)c2cccs2)c1OC,12.9% (inactive)
14,COCCN(Cc1cc2cc3c(cc2nc1Cl)OCO3)C(=O)c1ccc(C)cc1,-6.89% (inactive)
15,CCc1ccc(CN2C(=O)c3ccccc3C2C(=O)NCc2cccnc2)cc1 (centres undefined),-8.38% (inactive)
16,OCCNc1nc(Nc2cccc(O)c2)nc2ccccc12,-3.51% (inactive)
17,COc1ccc(OC)c(Nc2nc(NCCO)c3ccccc3n2)c1,-0.87% (inactive)
18,CN1N=C(C(=O)Nc2ccc3c(c2)CCC3)CCC1=O,-2.98% (inactive)
19,COc1cccc(COc2ncnc3sccc23)c1,3.57% (inactive)
20,O=C(O)c1oc2ccccc2c1CN1CCN(c2ccccc2)CC1,-0.62% (inactive)
21,COc1ccc(OCC(=O)Nn2c(-c3cccc(OC)c3)nc3ccccc3c2=O)cc1,-2.54% (inactive)
22,COCCCn1c(SCC(=O)NC2CCCC2)nnc1-c1cccs1,7.9% (inactive)
23,Nc1ccccc1C(=O)NNC(=O)C(=O)/C=C(\O)c1ccccc1,3.15% (inactive)
24,COc1ccc(/C(O)=C/C(=O)C(=O)NNC(=O)c2ccccc2)cc1,12.4% (inactive)
25,COc1ccc(-c2nnc(OC)c3ccccc23)cc1,-2.2% (inactive)

row,Structure (SMILES),inhibition
1,O=C(O)C1=C[C@H](c2csc3ccccc23)C[C@H](OCc2ccc(CO)cc2)O1,17.9% (inactive)
2,NS(=O)(=O)c1ccc(CCNC(=O)C2CCCO2)cc1 (centres undefined),-6.93% (inactive)
3,CC(C)N1C(=O)/C(=C\c2nc3ccccc3c(=O)n2-c2ccccc2)c2ccccc21,-1.3% (inactive)
4,COc1cc(C(C[N+](=O)[O-])c2c(N)n(C)c(=O)n(C)c2=O)ccc1O (centres undefined),-9.41% (inactive)
5,Cn1c(N)c(C(C[N+](=O)[O-])c2ccccc2Cl)c(=O)n(C)c1=O (centres undefined),16% (inactive)
6,Cc1c(CCC(=O)NCCCn2ccnc2)c(=O)oc2c(C)c3oc4c(c3cc12)CCCC4,2.2% (inactive)
7,Cc1ccccc1S(=O)(=O)Cc1ccc(C(=O)O)o1,-5.44% (inactive)
8,Cc1cc(C)cc(Nc2cc(=O)n(C3CCCCC3)c(=O)[nH]2)c1,3.88% (inactive)
9,Cn1c(NC2CCCCC2)cc(=O)n(C)c1=O,-41.1% (inactive)
10,O=C(O)c1ccccc1NCc1cccs1,-6.17% (inactive)
11,O=C(NNc1c2ccccc2nc2ccccc12)c1ccccc1Cl,5.14% (inactive)
12,Cc1cc(C(=O)Cn2nc(C(=O)O)c3ccccc3c2=O)c(C)n1CC(F)(F)F,-16% (inactive)
13,O=C(NNC(=O)C1CC=CCC1)c1cccc(Br)c1 (centres undefined),5.92% (inactive)
14,CCOc1cc(CN2CCc3c([nH]c4ccccc34)C2)ccc1OC,-1.33% (inactive)
15,CCCCCCNC(=O)C(=O)NCCc1ccc(Cl)cc1,-2.68% (inactive)
16,CCCCCc1ccc(CC(=O)O)cc1,7.27% (inactive)
17,Cc1[nH]c2ccccc2c1C(=O)CN1C(=O)C(=O)N(Cc2ccco2)C1=O,-2.82% (inactive)
18,CN(Cc1ccccc1)CC(O)COc1ccc(CNCc2cccnc2)cc1 (centres undefined),6.07% (inactive)
19,CN(Cc1ccccc1)CC(O)COc1ccc(CNCc2cc3ccccc3s2)cc1 (centres undefined),5.91% (inactive)
20,COc1ccc(OC(C)C(=O)NCc2cccnc2)cc1 (centres undefined),-6.99% (inactive)
21,O=C(Nc1cccc(Cl)c1)c1ccccc1,-1.86% (inactive)
22,O=C(Nc1ccc(Cl)c(Cl)c1)c1ccccc1,-28.6% (inactive)
23,COc1cc(C)ccc1N(CCCN1C(=O)c2cccc3cccc(c23)C1=O)C(=O)c1cccs1,-7.11% (inactive)
24,O=C1c2ccccc2NC(c2ccccc2O)N1c1ccc(F)cc1 (centres undefined),-11.4% (inactive)
25,CC1(C)Cc2c(cnn2-c2cccc(F)c2)C(NC(=O)c2ccc(=O)[nH]n2)C1 (centres undefined),2.67% (inactive)

row,Structure (SMILES),inhibition
1,O=C(CCN1C(=O)c2ccccc2C1=O)Nn1cnnc1,-10.1% (inactive)
2,CC(=O)c1ccc(NC(=O)C2CCCN2S(=O)(=O)c2ccc(F)cc2)cc1 (centres undefined),0.38% (inactive)
3,O=S1(=O)CCOC[C@H](c2ccccc2)N1Cc1cccc(Cl)c1,9.33% (inactive)
4,C=CCc1cc(C)ccc1OCCCC(C(=O)OCC)C(=O)OCC,-4.53% (inactive)
5,CCCCOc1ccc(C)cc1CN(CCO)CCO,-0.81% (inactive)
6,Cc1cc(NC(=O)c2cccs2)n(-c2ccccc2)n1,-5.58% (inactive)
7,CCOC(=O)c1cn(-c2ccc([N+](=O)[O-])cc2)c2cc(Cl)c([N+](=O)[O-])cc2c1=O,-25.3% (inactive)
8,O=C(O)c1cn(-c2ccc(F)cc2)c(=O)c2ccccc12,-6.8% (inactive)
9,CNC(=O)C(=O)NCC1OCCN1S(=O)(=O)c1ccc([N+](=O)[O-])cc1 (centres undefined),0.4% (inactive)
10,CC(=O)c1c(C)[nH]c(C(=O)COC(=O)c2ccc3c(=O)n4c(nc3c2)CCC4)c1C,-1.34% (inactive)
11,Cc1ccc2nsnc2c1NC(=O)c1ccc([N+](=O)[O-])o1,1.72% (inactive)
12,O=C(Nc1ccc(Cc2ccncc2)cc1)c1ccc(Br)o1,7.97% (inactive)
13,Cc1cccc(NC(=O)c2ccc([N+](=O)[O-])o2)c1C,-7.49% (inactive)
14,CCn1nnc(NC(=O)c2ccc(Br)o2)n1,3.35% (inactive)
15,O=C(Nc1c(Cl)ccc2nsnc12)c1ccco1,-5.33% (inactive)
16,CC(=O)c1ccc(NC(=O)c2ccc([N+](=O)[O-])o2)cc1,10.8% (inactive)
17,CCn1nnc(NC(=O)c2ccc(-c3ccccc3[N+](=O)[O-])o2)n1,11.3% (inactive)
18,Cc1ccccc1NC(=O)c1ccc([N+](=O)[O-])o1,11.6% (inactive)
19,Cc1c(C(=O)N2CCC(N3CCSCC3)CC2)oc2c(F)cccc12,-3.19% (inactive)
20,Cc1cc(NC(=O)NCC(F)(F)F)no1,-7.59% (inactive)
21,CCN(CC)C(=O)c1sc2nc(N3CCOCC3)c3c(c2c1N)CCCC3,3.42% (inactive)
22,O=C(Nc1ccccc1Cl)NC1(C(=O)NCc2ccncc2)CCCCC1,9.06% (inactive)
23,CC(C)Cn1c(SCc2nc3ccccc3c(=O)[nH]2)nc2ccccc2c1=O,-7.91% (inactive)
24,Cc1sc(NC(=O)C2=COCCO2)nc1-c1ccc(F)cc1,-5.87% (inactive)
